The record followed here is the antibiotic and cytotoxicity screens of Wong et al. (2023).

Molecules are shown by their SMILES. The whole screen tested about 39,000 compounds, of which about 1,500 (3.8%) were called active. The sample holds actives, similar compounds and a random draw of the others, so the mix is not that of the screen.

This assay relates to HSkMC (human skeletal muscle cells). The experiment in a line: cytotoxicity call (relative viability < 0.9). Conditions: 10 µM.
With `NC(=O)CNC(=O)c1cccc(Cl)c1`, the cytotoxicity call was “inactive”.

Consider `CNC[C@@H]1Oc2ccc(NS(=O)(=O)c3cn(C)cn3)cc2C(=O)N([C@H](C)CO)C[C@H]1C`, for which the cytotoxicity call was “inactive”.

For `Nc1ccc2c(c1)nc(CO)n2CCO`, the cytotoxicity call was “inactive”.

Consider `c1ccc(-c2cccs2)cc1`, for which the cytotoxicity call is “inactive”.

For the compound `C[C@@H]1CN([C@H](C)CO)C(=O)Cc2cc(NS(=O)(=O)c3ccccc3)ccc2O[C@H]1CN(C)Cc1ccc(Oc2ccccc2)cc1`, the cytotoxicity call is “inactive”.

Consider `C[C@@H]1CCCCO[C@@H](CN(C)CC2CCCCC2)[C@@H](C)CN([C@H](C)CO)C(=O)c2cc(NC(=O)Nc3cccc4ccccc34)ccc2O1`, for which the cytotoxicity call is “active”.

As for `C[C@@H]1CN([C@@H](C)CO)C(=O)Cc2cc(NC(=O)Nc3ccc(F)cc3)ccc2O[C@H]1CN(C)CC1CCCCC1`, the cytotoxicity call was “inactive”.

For `C[C@@H]1CN([C@H](C)CO)C(=O)c2cc(NC(=O)C3CCCCC3)ccc2O[C@@H](C)CCCCO[C@H]1CN(C)S(=O)(=O)c1ccccc1`, the cytotoxicity call is “inactive”.

For the compound `O=C(/C=C/c1ccc(O)c(O)c1)O[C@]1(C(=O)O)C[C@@H](O)[C@H](O)[C@H](O)C1`, the cytotoxicity call is “inactive”.

Consider `C[C@@H]1CN([C@@H](C)CO)C(=O)c2cc(NC(=O)Nc3ccccc3)ccc2O[C@H]1CN(C)Cc1ccc(Oc2ccccc2)cc1`, for which the cytotoxicity call was “inactive”.

For the compound `O=C(Nc1ccccc1)Nc1ccccc1`, the cytotoxicity call was “inactive”.

For `CCCN1C(C)=C(C(=O)OC)[C@@H](c2cccc([N+](=O)[O-])c2)C(C(=O)ON2CCC(c3ccccc3)(c3ccccc3)CC2)=C1C`, the cytotoxicity call was “active”.

For the compound `Cn1c(C(=O)N[C@H](CO)Cc2c[nH]c3ccccc23)cc(=O)n(C)c1=O`, the cytotoxicity call was “inactive”.

With `COc1ccc(CCNS(=O)(=O)c2cn(C)c(=O)n(C)c2=O)cc1`, the cytotoxicity call was “inactive”.

With `C[C@H](CO)N1C[C@H](C)[C@H](CN(C)CC2CCCCC2)OCCCC[C@H](C)Oc2ccc(NC(=O)Nc3cccc4ccccc34)cc2C1=O`, the cytotoxicity call is “active”.

Regarding `O=C(NC1Cc2ccccc2C1)[C@H]1[C@H](CO)[C@H]2Cn3c(cccc3=O)[C@H]2N1C(=O)c1cnccn1`, the cytotoxicity call is “inactive”.

`C[C@@H]1CCCCO[C@@H](CN(C)CC2CCCCC2)[C@H](C)CN([C@@H](C)CO)C(=O)c2cc(NC(=O)Nc3ccc(F)cc3)ccc2O1`: the cytotoxicity call is “inactive”.

For the compound `CC(=O)Oc1ccccc1C(=O)Nc1ccccc1`, the cytotoxicity call was “inactive”.

For `C[C@@H]1CN([C@H](C)CO)C(=O)Cc2cc(NC(=O)Nc3ccc(C(F)(F)F)cc3)ccc2O[C@@H]1CN(C)Cc1ccc(Cl)c(Cl)c1`, the cytotoxicity call was “active”.

In the case of `COc1ccc(CN(C)C[C@@H]2OCCCC[C@H](C)Oc3ccc(NS(=O)(=O)c4ccc(Cl)cc4)cc3C(=O)N([C@H](C)CO)C[C@H]2C)cc1`, the cytotoxicity call is “inactive”.

Take `C[C@@H]1CN([C@@H](C)CO)C(=O)c2cc(NC(=O)NC3CCCCC3)ccc2O[C@@H](C)CCCCO[C@H]1CN(C)Cc1ccc(C(F)(F)F)cc1`: the cytotoxicity call was “inactive”.

Regarding `C[C@@H]1CCCCO[C@@H](CN(C)CC2CCCCC2)[C@H](C)CN([C@H](C)CO)C(=O)c2cc(NC(=O)Nc3ccc(F)cc3)ccc2O1`, the cytotoxicity call was “inactive”.

For `Cc1ccc(S(=O)(=O)N(C)C[C@H]2Oc3ccc(NC(=O)C4CC4)cc3C(=O)N([C@H](C)CO)C[C@@H]2C)cc1`, the cytotoxicity call is “inactive”.

`CC(=O)O[C@H]1C=C[C@@H](O)C1`: the cytotoxicity call is “inactive”.

For `C[C@H]1CN([C@@H](C)CO)C(=O)Cc2cc(NC(=O)CCN3CCOCC3)ccc2O[C@@H]1CN(C)Cc1ccc(C(=O)Nc2ccccc2N)cc1`, the cytotoxicity call is “inactive”.

Regarding `CC(C)NC(=O)N(C)C[C@@H]1Oc2ccc(NS(=O)(=O)c3ccc(Cl)cc3)cc2CC(=O)N([C@H](C)CO)C[C@@H]1C`, the cytotoxicity call is “inactive”.

As for `C[C@@H]1CCCCO[C@H](CN(C)Cc2ccc(Cl)c(Cl)c2)[C@@H](C)CN([C@H](C)CO)C(=O)c2cc(NC(=O)C3CCCCC3)ccc2O1`, the cytotoxicity call is “inactive”.

In the case of `C[C@H]1CN([C@@H](C)CO)C(=O)Cc2cc(NC(=O)c3ccncc3)ccc2O[C@H]1CN(C)S(=O)(=O)c1ccc(F)cc1`, the cytotoxicity call was “inactive”.

For the compound `C[C@@H]1CN([C@@H](C)CO)C(=O)c2cc(NC(=O)CCC(F)(F)F)ccc2O[C@@H](C)CCCCO[C@@H]1CN(C)C(=O)CCC(F)(F)F`, the cytotoxicity call is “inactive”.

For the compound `CC1=CC[C@H](C(C)(C)O)CC1`, the cytotoxicity call was “inactive”.

Regarding `C[C@H](CO)N1C[C@H](C)[C@@H](CN(C)Cc2ccc(-c3ccccc3)cc2)Oc2ccc(NC(=O)Nc3ccc(C(F)(F)F)cc3)cc2CC1=O`, the cytotoxicity call is “active”.

In the case of `C[C@@H]1CN([C@@H](C)CO)C(=O)c2ccccc2-c2ccccc2CO[C@@H]1CN(C)C(=O)Nc1ccc(F)cc1`, the cytotoxicity call is “inactive”.

Consider `C[C@@H]1CN([C@@H](C)CO)C(=O)c2cc(NC(=O)Nc3ccc(C(F)(F)F)cc3)ccc2O[C@H]1CN(C)CC1CCCCC1`, for which the cytotoxicity call is “active”.

In the case of `C[C@@H]1CN([C@H](C)CO)C(=O)c2cc(NC(=O)Nc3ccc(C(F)(F)F)cc3)ccc2O[C@@H]1CN(C)C(=O)NC1CCCCC1`, the cytotoxicity call is “active”.

In the case of `C[C@H]1CN([C@@H](C)CO)C(=O)Cc2cc(NS(=O)(=O)c3ccc(Cl)cc3)ccc2O[C@H]1CN(C)Cc1ccc(C(F)(F)F)cc1`, the cytotoxicity call was “active”.

For the compound `CCN(CC)CCS(=O)(=O)[C@@H]1CCN2C(=O)c3coc(n3)CC(=O)C[C@H](O)/C=C(C)/C=C\CNC(=O)/C=C/[C@@H](C)[C@H](C(C)C)OC(=O)[C@@H]12`, the cytotoxicity call was “inactive”.

Take `Cc1noc(C)c1S(=O)(=O)Nc1ccc2c(c1)C(=O)N([C@H](C)CO)C[C@@H](C)[C@@H](CN(C)CC1CCCCC1)OCCCC[C@@H](C)O2`: the cytotoxicity call was “inactive”.

For `Cc1ccc2c(Cl)cc(Cl)c(O)c2n1`, the cytotoxicity call is “inactive”.

Consider `C[C@@H]1CCCCO[C@@H](CN(C)C(=O)c2ccccc2)[C@@H](C)CN([C@@H](C)CO)C(=O)c2cc(NC(=O)Nc3ccccc3)ccc2O1`, for which the cytotoxicity call is “inactive”.

On to `CC(/C=C/C(=O)NO)=C\c1ccccc1OCc1cn(CCNC(=O)[C@@H](NS(=O)(=O)c2ccc(C)cc2)C(C)C)nn1`, for which the cytotoxicity call is “inactive”.

On to `CCc1ccc(/C=C2\SC(=O)N(CCCCCCNC(=O)c3ccc(Nc4ccc([N+](=O)[O-])c5nonc45)cc3)C2=O)cc1`, for which the cytotoxicity call is “inactive”.

For `C[C@H](CO)N1C[C@H](C)[C@@H](CN(C)S(=O)(=O)c2ccc3ccccc3c2)OCc2cn(nn2)CCCC1=O`, the cytotoxicity call is “inactive”.

Consider `C[C@H](CO)N1C[C@H](C)[C@H](CN(C)Cc2ccc(Oc3ccccc3)cc2)Oc2ccc(NC(=O)Nc3cccc4ccccc34)cc2C1=O`, for which the cytotoxicity call is “active”.

With `c1ccc(CNc2ccc3c(ccc4c5ccccc5[nH]c34)n2)cc1`, the cytotoxicity call was “active”.

As for `Cc1ccc2cccc(OCCOc3ccccc3C(C)C)c2n1`, the cytotoxicity call was “inactive”.

As to `C[C@H](CO)N1C[C@H](C)[C@H](CN(C)C(=O)Nc2ccccc2)Oc2c(NC(=O)Nc3cccc4ccccc34)cccc2C1=O`, the cytotoxicity call is “inactive”.

Turning to `C[C@@H]1CN([C@H](C)CO)C(=O)Cc2cc(NC(=O)C3CCCCC3)ccc2O[C@@H]1CN(C)Cc1ccc(Cl)c(Cl)c1`, the cytotoxicity call was “active”.

In the case of `C[C@@H]1CCCCO[C@H](CN(C)S(=O)(=O)c2cccs2)[C@@H](C)CN([C@H](C)CO)C(=O)c2cc(NC(=O)CCC(F)(F)F)ccc2O1`, the cytotoxicity call is “inactive”.

Turning to `O=C(NC1CCCCCCC1)c1ccccc1-c1ccccc1`, the cytotoxicity call was “inactive”.

With `COc1ccc(CN(C)C[C@@H]2OCCCC[C@H](C)Oc3ccc(NC(=O)CCC(F)(F)F)cc3C(=O)N([C@@H](C)CO)C[C@H]2C)cc1`, the cytotoxicity call is “inactive”.

With `C[C@H]1CN([C@@H](C)CO)C(=O)Cc2cc(NC(=O)Nc3ccc(C(F)(F)F)cc3)ccc2O[C@H]1CN(C)S(=O)(=O)c1ccc(Cl)cc1`, the cytotoxicity call is “active”.

Take `COCC#Cc1ccc2c(c1)O[C@@H](CN(C)C(=O)COC)[C@@H](C)CN([C@H](C)CO)S2(=O)=O`: the cytotoxicity call was “inactive”.

On to `C[C@@H]1CN([C@@H](C)CO)C(=O)Cc2cc(NS(C)(=O)=O)ccc2O[C@H]1CN(C)S(=O)(=O)c1cccs1`, for which the cytotoxicity call was “inactive”.

On to `C[C@@H]1CN([C@@H](C)CO)C(=O)Cc2cc(NC(=O)C3CC3)ccc2O[C@H]1CN(C)Cc1ccc2c(c1)OCO2`, for which the cytotoxicity call was “inactive”.
